Bioassay records from PubChem.
A selection: hits, their analogues and other compounds. The true share with any hit is near 3.4%.
TEAD-YAP inh – TEAD-YAP interaction inhibition; HEK-TIYL cells, TEAD-Gal4/YAP UAS-luciferase luminescence; inhibition, % at 9.12 µM; 640,000 tested, 1.4% active; in the data active = inhibition above about 32%
FBW7 activator – activators of human E3 ligase FBW7. Q969H0. AlphaScreen FBW7–phospho-cyclin E peptide binding, activator screen. normalized activity (activation), % at 26.1 µM. 650,000 tested, 0.13% active. AID 1259310; in the data active = normalized activity above about 1.9%;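 note: purified mutant Fbw7 with reduced substrate affinity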
MITF inh – blocks human microphthalmia-associated transcription factor | O75030 | AlphaScreen MITF homodimerization, bead proximity signal | inhibition, % at 2.6 µM | 650,000 tested, 0.91% active | AID 1259374; in the data active = inhibition above about 50%
GPR151 ag – activates the human receptor GPR151 | Q8TDV0 | PathHunter beta-arrestin GPR151 cells, luminescence | activation, % at 11.2 µM | 650,000 tested, 1% active; in the data active = activation above about 4.9%
Target sequence (Q8TDV0 whole entry, looked up): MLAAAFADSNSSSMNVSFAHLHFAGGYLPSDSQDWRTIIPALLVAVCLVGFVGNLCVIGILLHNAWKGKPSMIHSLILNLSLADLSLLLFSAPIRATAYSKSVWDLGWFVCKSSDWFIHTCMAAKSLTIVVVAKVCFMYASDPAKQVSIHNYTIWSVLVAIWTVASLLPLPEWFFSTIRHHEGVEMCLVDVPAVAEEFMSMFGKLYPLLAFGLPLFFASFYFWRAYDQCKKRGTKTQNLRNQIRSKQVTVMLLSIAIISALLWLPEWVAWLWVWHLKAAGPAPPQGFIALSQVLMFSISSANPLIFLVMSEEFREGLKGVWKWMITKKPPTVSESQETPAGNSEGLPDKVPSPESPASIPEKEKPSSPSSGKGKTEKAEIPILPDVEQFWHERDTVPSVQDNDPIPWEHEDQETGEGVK
MITF confirm – confirmation of human MITF inhibitors; shares compounds with MITF inh; AlphaScreen MITF homodimerization, biotin/His-MITF beads; inhibition, % at 2.6 µM; 4,700 tested, 16% active; AID 1259372;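 active = inhibition above a cutoff derived from the DMSO control wells, cut at about 28% in these data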;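 note: inhibitors lower the bead chemiluminescence by keeping MITF from dimerizing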
AS interf DR – AlphaScreen optical interference, dose response counter-screen; IC50, µM; 480 tested, 6% active; AlphaScreen optical interference counterscreen, cell-free; shares compounds with MITF inh; call rule not given here
AlphaScreen intf2 – AlphaScreen optical interference, counter-screen | shares compounds with MITF inh | LysRS AlphaScreen counterscreen, signal interference, triplicate | inhibition, % at 2.6 µM | 4,700 tested, 7.6% active;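 active = inhibition above a cutoff derived from the DMSO control wells, cut at about 30% in these data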
Of the large screens only hits and unclear results are named; the others gave an inactive call (follow-up assays come after a bar, where shown).

FC(F)(F)c1cccc(CNc2nc(Cl)nc3c2ncn3-c2ccccc2)c1	none
Clc1ccc(OCC#CCn2ccnc2)cc1	MITF inh 58 | MITF confirm inactive | AlphaScreen intf2 inactive
NNC(=O)c1cc(-c2ccc(Cl)cc2)n[nH]1	MITF inh 56 | MITF confirm inactive | AlphaScreen intf2 inactive
CCOC(=O)c1nc(Nc2ccc(OCC)cc2)c2ccccc2n1	none
O=C(COc1ccccc1N1C(=O)c2ccccc2C1=O)c1ccc(F)cc1	MITF inh 60.2 | MITF confirm inactive | AlphaScreen intf2 inactive
Cc1nc(NCCCn2ccnc2)c2nnn(Cc3ccccc3)c2n1	none
COc1ccc(S(=O)(=O)N2CCC(N3CCN(C)CC3)CC2)cc1	MITF inh 73 | MITF confirm inactive | AlphaScreen intf2 inactive
N/N=C(\c1cccc([N+](=O)[O-])c1)C12CN3CN(CN(C3)C1)C2	none
COc1cc(CN2CCN(Cc3cccnc3)CC2)cc(OC)c1O	MITF inh 66 | MITF confirm inactive | AlphaScreen intf2 inactive
CCCS(=O)(=O)N1CCN(c2ncnc3c2nnn3CC)CC1	none
Cc1ccc(CNC(=O)C(=O)NCc2ccc(Cl)cc2)cc1	none
O=C1NC(=O)/C(=C\c2ccc(O)cc2O)S1	MITF inh 83 | MITF confirm 81 | AS interf DR inactive | AlphaScreen intf2 inactive
CCN1CCN(CCCOc2ccc(C)cc2Cl)CC1	MITF inh 68 | MITF confirm inactive | AlphaScreen intf2 inactive
O=S(=O)(c1ccc(F)cc1)N1CCN(Cc2c(F)cccc2F)CC1	MITF inh 77 | MITF confirm inactive | AlphaScreen intf2 inactive
COc1ccc2c(c1)C(C)CC(C)(C)N2C(=O)CSc1ncccn1 (stereo unspecified)	none
Nc1ccc(-c2nc3cc([N+](=O)[O-])ccc3o2)cc1	none
O=S(=O)(c1ccc2ccccc2c1)N1CCN(Cc2ccccc2Cl)CC1	MITF inh 57.8 | MITF confirm inactive | AlphaScreen intf2 inactive
c1cncc(CNc2nc(Nc3ccc(N4CCOCC4)cc3)nc3c2ncn3C2CCCCC2)c1	none
COc1ccccc1OCCn1cc(C(=S)N2CCOCC2)c2ccccc21	none
Cc1nc2nc[nH]n2c(=O)c1NS(=O)(=O)c1ccc(F)cc1	none
Cc1ccc(C(=O)Nc2sc3c(c2C(=O)N2CCCCC2)CCCCC3)cc1	none
CCc1ccc(CN2CCN(Cc3cccc(Oc4ccccc4)c3)CC2)cc1	MITF inh 66.7 | MITF confirm inactive | AlphaScreen intf2 inactive
CCN1CCN(CCCCOc2ccc(C#N)cc2)CC1	MITF inh 66 | MITF confirm inactive | AlphaScreen intf2 inactive
O=[N+]([O-])c1ccc(OCSc2ccccc2)cc1	none
COCCOC(=O)C1=C(C)NC(C)=C(C#N)C1c1ccccc1OC(F)F (stereo unspecified)	none
O=C(Nc1ccc(-c2cccc(F)c2)cc1)C1CCCN(C(=O)c2cscn2)C1 (stereo unspecified)	none
CCN1CCN(CCCOc2cccc(C(F)(F)F)c2)CC1	MITF inh 56 | MITF confirm inactive | AlphaScreen intf2 inactive
CCC(CC)CN1CCc2nnc(CNC(=O)C3CCC(=O)N3)n2CC1 (stereo unspecified)	MITF inh 78 | MITF confirm inactive | AlphaScreen intf2 inactive
CCOc1cc(/C=N/c2ncn[nH]2)ccc1OCc1ccccc1C#N	none
COc1cc(-c2nc3sc4c(c3c(=O)[nH]2)CCCC4)ccc1OC(=O)c1ccc(Cl)cc1	none
Cc1cccc(C)c1OCC(=O)N/N=C/c1ccc([N+](=O)[O-])c(O)c1	none
Cc1nnc(C)n1/N=C\c1cccc2ccccc12	MITF inh 66.5 | MITF confirm inactive | AlphaScreen intf2 inactive
Cc1ccc(-n2ncc3c(SCC(=O)NC(C)C)ncnc32)c(C)c1	none
COc1cccc(NC(=O)c2cc(-c3ccc(Cl)cc3)nc3ccccc23)c1	none
COc1cc(OC)c(CN2CCCC(CO)C2)cc1Br (stereo unspecified)	MITF inh 55 | MITF confirm inactive | AlphaScreen intf2 inactive
CCC(CC)=NNC(=O)CSc1ncccn1	none
COc1ccc(C(=O)Nc2cnc(NC(=O)c3cccs3)cc2C)cc1	TEAD-YAP inh 37
CN(c1ccccc1)S(=O)(=O)c1ccc(/C(O)=C(\C#N)c2nc3ccccc3n2C)cc1	MITF inh 62 | MITF confirm inactive | AlphaScreen intf2 inactive
O=C(NNC(=S)NCc1ccc(Cl)cc1)c1ccccn1	MITF inh 112.2 | MITF confirm 102.3 | AlphaScreen intf2 100.2
O=C(CSc1nc(NC2CCCCC2)c2ccccc2n1)NC1CCCCC1	MITF inh 58 | MITF confirm inactive | AlphaScreen intf2 inactive
O=C(Cn1cnc2ccccc21)OCc1cccc2ccccc12	none
Cc1nc2sccn2c1C(=O)N1CCCC1	none
CCCCNC(=O)C(=O)NCC1OCCCN1S(=O)(=O)c1ccccc1 (stereo unspecified)	none
O=C(CSc1nnc2c3ccccc3n(Cc3ccccc3)c2n1)c1ccccc1	none
OC(CN1CCOCC1)Cn1c(C(F)(F)F)nc2ccccc21 (stereo unspecified)	none
CCOC(=O)c1c(NC(=O)c2ccc(S(=O)(=O)N3CCN(C(=O)OCC)CC3)cc2)sc2c1CCC2	none
OCCC1CN(Cc2cc(F)cc(F)c2)CCN1Cc1ccccc1F (stereo unspecified)	none
O=C(CN1Cc2ccccc2C1=O)NC1CCCCCC1	none
CCc1ccc2c(c1)C(O)(CC(=O)c1ccc(OC)cc1)C(=O)N2 (stereo unspecified)	none
COc1ccccc1-c1cc(C(F)(F)F)nc(S(=O)(=O)CCCC(=O)Nc2ccc(F)c(Cl)c2)n1	MITF inh 54 | MITF confirm inactive | AlphaScreen intf2 inactive
O=C(Nc1cc([N+](=O)[O-])ccc1O)c1ccc(F)cc1	none
Cc1cccc(NCc2ccc(O)c3ncccc23)n1	MITF inh 74 | MITF confirm 53 | AlphaScreen intf2 91
COc1cc(-c2[nH]nc3c2C(c2ccc4c(c2)OCO4)C(C#N)=C(N)O3)cc(OC)c1OC (stereo unspecified)	MITF inh 66.3 | MITF confirm inactive | AlphaScreen intf2 inactive
CCN1CCN(CCCCOc2cccc(C(F)(F)F)c2)CC1	MITF inh 64 | MITF confirm inactive | AlphaScreen intf2 inactive
CCOC(=O)c1c(N)nn2c3ccccc3n(C)c12	MITF inh 64 | MITF confirm inactive | AlphaScreen intf2 inactive
O=C(NNC(=O)c1cc(-c2ccco2)nc2ccccc12)NC1CCCCC1	MITF inh 87 | MITF confirm 91 | AS interf DR inactive | AlphaScreen intf2 inactive
COC(=O)c1c(NC(=O)c2ccc([N+](=O)[O-])o2)sc(Cc2ccc3c(c2)OCO3)c1C	MITF inh 55 | MITF confirm 47 | AS interf DR inactive | AlphaScreen intf2 inactive
